Data published in PubChem BioAssay (NCATS).
Inconclusive results are not listed. Where a call stands in place of a potency, no number is given. The source made the active and inactive calls. Calls follow the shape of the dose curve; as a rule, active = well fitted curve in the direction sought with a large enough effect; inconclusive = small, poorly fitted or top-dose-only effect, or another doubt; inactive = no such curve, though single readings can be large; an effect the other way counts as inactive or inconclusive.

Target: Voltage-gated inwardly rectifying potassium channel KCNH2 (Homo sapiens) (UniProt Q12809)
Experiment: qHTS Assay for Small Molecule Inhibitors of the Human hERG Channel Activity (AID 588834);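 also: lower thallium flux fluorescence means stronger hERG block; nearly all actives have a fitted effect of over 50% in size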; also: potency is read from the fitted curve at half-maximal effect
Details: U2OS BacMam hERG, FluxOR thallium flux fluorescence; series mostly up to 46.1 µM
Procedure, shortened: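 Thallium serves as surrogate for K+ influx through BacMam-delivered hERG in U2OS cells. Compounds are added for about 10 minutes after dye loading; stimulation buffer then starts flux, monitored kinetically on FDSS.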

Sequence of Voltage-gated inwardly rectifying potassium channel KCNH2 (Homo sapiens) (Q12809 whole entry, looked up): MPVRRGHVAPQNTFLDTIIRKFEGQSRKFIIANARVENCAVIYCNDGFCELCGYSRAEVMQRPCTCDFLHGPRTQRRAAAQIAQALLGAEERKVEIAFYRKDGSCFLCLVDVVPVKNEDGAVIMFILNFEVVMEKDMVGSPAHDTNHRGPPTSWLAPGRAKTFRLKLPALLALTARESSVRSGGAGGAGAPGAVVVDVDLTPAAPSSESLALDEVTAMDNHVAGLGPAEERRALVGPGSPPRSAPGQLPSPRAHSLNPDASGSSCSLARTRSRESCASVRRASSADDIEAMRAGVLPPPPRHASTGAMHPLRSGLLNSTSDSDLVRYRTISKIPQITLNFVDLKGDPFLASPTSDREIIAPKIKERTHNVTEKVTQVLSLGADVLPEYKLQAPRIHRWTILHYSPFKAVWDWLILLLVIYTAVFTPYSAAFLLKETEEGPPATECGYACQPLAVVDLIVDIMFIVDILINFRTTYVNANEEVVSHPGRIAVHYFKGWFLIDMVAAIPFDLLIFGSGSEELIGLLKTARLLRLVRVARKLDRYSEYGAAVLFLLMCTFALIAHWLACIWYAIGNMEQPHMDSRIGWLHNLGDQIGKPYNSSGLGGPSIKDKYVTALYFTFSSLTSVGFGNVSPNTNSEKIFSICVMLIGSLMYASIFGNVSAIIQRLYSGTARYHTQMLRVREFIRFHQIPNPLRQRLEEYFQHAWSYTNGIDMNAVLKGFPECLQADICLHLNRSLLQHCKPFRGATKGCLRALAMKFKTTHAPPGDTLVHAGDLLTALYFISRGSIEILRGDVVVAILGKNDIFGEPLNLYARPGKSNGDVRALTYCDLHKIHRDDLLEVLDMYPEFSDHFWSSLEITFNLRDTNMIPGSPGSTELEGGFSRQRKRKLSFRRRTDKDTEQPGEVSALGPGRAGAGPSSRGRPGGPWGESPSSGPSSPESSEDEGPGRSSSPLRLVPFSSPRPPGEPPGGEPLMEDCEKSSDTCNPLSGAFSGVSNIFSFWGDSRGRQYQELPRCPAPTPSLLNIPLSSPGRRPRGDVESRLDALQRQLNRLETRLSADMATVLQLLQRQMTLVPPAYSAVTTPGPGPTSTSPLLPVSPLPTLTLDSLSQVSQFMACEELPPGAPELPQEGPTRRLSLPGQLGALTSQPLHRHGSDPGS

SMILES	Potency
CC(=O)Oc1c(C)c(C)c2c(c1C)CC[C@@](C)(CCC[C@H](C)CCC[C@H](C)CCCC(C)C)O2	inactive
CC(=O)Oc1ccc(C2(c3ccc(OC(C)=O)cc3)C(=O)Nc3ccccc32)cc1	inactive
OCC(CO)N[C@H]1C[C@](O)(CO)[C@@H](O)[C@H](O)[C@H]1O	inactive
CN1CCCCC1CCN1c2ccccc2Sc2ccc(S(C)=O)cc21 (stereo not given)	inactive
C=CCn1c(=O)n([C@@H]2O[C@H](CO)[C@@H](O)[C@H]2O)c2nc(N)[nH]c(=O)c21	inactive
C[C@@H]1CC[C@@]2(OC1)O[C@H]1C[C@H]3[C@@H]4CC[C@H]5C[C@@H](O)CC[C@]5(C)[C@H]4CC(=O)[C@]3(C)[C@H]1[C@@H]2C	inactive
OC[C@H]1O[C@@H](O[C@@H]2[C@@H](CO)O[C@](O)(CO)[C@H]2O)[C@H](O)[C@@H](O)[C@H]1O	inactive
O=C(O)[C@H](O)c1ccccc1	inactive
[O-][n+]1cccc(CO)c1	inactive
c1ccc2c(CC3=NCCN3)cccc2c1	inactive
Cc1ccc2nc(N)[nH]c(=O)c2c1Sc1ccncc1	inactive
CN1CCOC(c2ccccc2)c2ccccc2C1 (stereo not given)	inactive
CN(C)CCCO[C@@H]1[C@H]2OC(C)(C)O[C@H]2O[C@@H]1C(O)CO (stereo not given in full)	inactive
Cc1ncc([N+](=O)[O-])n1CC(O)CCl (stereo not given)	inactive
N[C@@H](CSSC[C@H](N)C(=O)O)C(=O)O	inactive
COc1ccc2cc1Oc1cc3c(cc1OC)CC[N+](C)(C)[C@H]3Cc1ccc(cc1)Oc1c(OC)c(OC)cc3c1[C@@H](C2)[N+](C)(C)CC3	inactive
C[C@H]1O[C@H](O[C@H]2[C@H](O)[C@@H](O)[C@@H](O[C@H]3[C@H](O)[C@@H](O)[C@H](O)O[C@@H]3CO)O[C@@H]2CO)[C@H](O)[C@@H](O)[C@@H]1N[C@H]1C=C(CO)[C@@H](O)[C@H](O)[C@H]1O	inactive
CC[N+](CC)(CC)CCOc1ccc(/C=C/c2ccccc2)cc1	14.1 µM (active)
CC1=C(C/C=C(\C)CCC[C@H](C)CCC[C@H](C)CCCC(C)C)C(=O)c2ccccc2C1=O	inactive
O=c1[nH]cnc2c1ncn2[C@@H]1O[C@H](CO)[C@@H](O)[C@H]1O	inactive
C/C(=C(\CCOP(=O)(O)O)SC(=O)c1ccccc1)N(C=O)Cc1cnc(C)nc1N	inactive
CCOC(CN1CCN(CC(C)C(=O)c2ccccc2)CC1)c1ccccc1 (stereo not given)	12.6 µM (active)

Target: Luciferin 4-monooxygenase (Photinus pyralis) (UniProt P08659)
Experiment: Biochemical firefly luciferase enzyme assay for NPC (AID 624030);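 also: purified P. pyralis luciferase at 10 nM with luciferin and ATP substrate; nearly all actives have a fitted effect of over 70% in size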
Details: purified P. pyralis luciferase, luminescence, 5 min; series mostly up to 58.6 µM
Procedure, shortened: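 Counter-screen for direct inhibition of the luciferase enzyme by approved-drug library compounds, run at 10 nM enzyme in 50 mM Tris acetate (final). Luminescence was read within 5 min of enzyme-buffer addition and normalized to PTC124 versus DMSO (0%).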

Sequence of Luciferin 4-monooxygenase (Photinus pyralis) (P08659 whole entry, looked up): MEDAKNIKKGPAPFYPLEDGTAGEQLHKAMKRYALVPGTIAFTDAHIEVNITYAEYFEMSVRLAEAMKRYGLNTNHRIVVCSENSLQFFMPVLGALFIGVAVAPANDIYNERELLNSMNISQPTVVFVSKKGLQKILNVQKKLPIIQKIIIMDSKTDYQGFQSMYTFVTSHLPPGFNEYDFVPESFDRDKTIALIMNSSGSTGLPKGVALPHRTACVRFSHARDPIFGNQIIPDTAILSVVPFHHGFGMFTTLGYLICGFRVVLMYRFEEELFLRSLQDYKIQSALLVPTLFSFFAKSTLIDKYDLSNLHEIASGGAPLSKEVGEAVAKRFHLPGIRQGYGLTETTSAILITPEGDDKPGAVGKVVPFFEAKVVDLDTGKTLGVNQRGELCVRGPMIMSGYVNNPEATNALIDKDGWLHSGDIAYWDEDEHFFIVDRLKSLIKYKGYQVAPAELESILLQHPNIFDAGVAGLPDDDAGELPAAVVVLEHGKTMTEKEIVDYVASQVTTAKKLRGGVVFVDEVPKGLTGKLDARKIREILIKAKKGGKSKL

SMILES	Potency
Cc1cc(O)cc2c1O[C@](C)(CCC[C@H](C)CCC[C@H](C)CCCC(C)C)CC2	inactive
O=Cc1ccccc1C=O	inactive
O=C(Oc1ccccc1C(=O)O)c1ccccc1O	inactive
CC(=O)Oc1ccc(C2(c3ccc(OC(C)=O)cc3)C(=O)Nc3ccccc32)cc1	inactive
CN1CCCCC1CCN1c2ccccc2Sc2ccc(S(C)=O)cc21 (stereo not given)	inactive
[O-][n+]1cccc(CO)c1	inactive
Cc1ccc2nc(N)[nH]c(=O)c2c1Sc1ccncc1	inactive
CC[N+](CC)(CC)CCOc1ccc(/C=C/c2ccccc2)cc1	inactive

System: not listed separately
Experiment: S16 Schwann cell viability assay (CellTiter-Glo assay) (AID 624031);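 also: cellular ATP luminescence as a viability measure; nearly all actives have a fitted effect of over 70% in size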
Details: S16 rat Schwann cells viability, 24 h; series mostly up to 57.5 µM
Procedure, shortened: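 CellTiter-Glo ATP luminescence counter-screen in untransfected S16 rat Schwann cells, 24h compound exposure at 37 degree Celsius after overnight seeding (500-750 cells/well); response scaled between cell-free wells and DMSO (0% activity), curves classed by r2 and magnitude.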

SMILES	Potency
Cc1cc(O)cc2c1O[C@](C)(CCC[C@H](C)CCC[C@H](C)CCCC(C)C)CC2	inactive
O=C(Oc1ccccc1C(=O)O)c1ccccc1O	inactive
CC(=O)Oc1ccc(C2(c3ccc(OC(C)=O)cc3)C(=O)Nc3ccccc32)cc1	inactive
CN1CCCCC1CCN1c2ccccc2Sc2ccc(S(C)=O)cc21 (stereo not given)	inactive
Cc1ccc2nc(N)[nH]c(=O)c2c1Sc1ccncc1	inactive
